# Laboratory results: ChEMBL document CHEMBL3988442, “University of Dundee, Small-Polar-MMV Screening Library” (2021)
# The campaign covered roughly 69,000 compounds. About 1,000 (1.4%) showed an effect of 50% or more. Many of the other results were omitted from the sample, so strong results are more common in it than they were.
# Test system: Leishmania donovani
# Experiment: Leishmania intramacrophage assay
# Format: functional, organism-based
# Parameters: scale not given: in the data most compounds retested in dose-response had high values
smiles,measurement,setting,value
CCn1nccc1CNC(=O)C1CCCO1 (configuration not stated),Percent Effect,"30.3 µM, […]",2.08%
CNc1oc(-c2ccc(OC)c(S(=O)(=O)N3CCCC3)c2)nc1C#N,Percent Effect,"30.3 µM, […]",16.63%
CC(=O)N1CCC2(CC1)CC(NS(C)(=O)=O)c1ccccc1O2 (configuration not stated),Percent Effect,"30.3 µM, […]",6.966%
O=C(NCc1cccs1)c1nc2c(o1)CN(c1ncccn1)C2,Percent Effect,"30.3 µM, […]",27.75%
CCn1c(CC2CCN(C(=O)c3ccnn3C)CC2)n[nH]c1=O,Percent Effect,"30.3 µM, […]",15.21%
Cc1csc(CNC(=O)NCC(O)c2cccc(Cl)c2)n1 (configuration not stated),Percent Effect,"30 µM, 30.03 µM",17.1%
CCCN(C(=O)c1csnn1)C1CCCN(Cc2ccccc2)C1 (configuration not stated),Percent Effect,"30.3 µM, […]",11.65%
COCCN1CCC2(CC1)CC(N1CCOCC1)c1cc(C)ccc12.O=C(O)C(F)(F)F.O=C(O)C(F)(F)F (configuration not stated),Percent Effect,"30.3 µM, […]",13.44%
CC(=O)N1CCC2(CC1)CC(N1CCOCC1)c1ccc(C)cc12.O=C(O)C(F)(F)F (configuration not stated),Percent Effect,"30.3 µM, […]",29.16%
COCCN1CCC2(CC1)CC(N1CCOCC1)c1ccc(C)cc12.O=C(O)C(F)(F)F.O=C(O)C(F)(F)F (configuration not stated),Percent Effect,"30.3 µM, […]",56.38%
COc1ccc(C(=O)Nc2c(C(=O)N(C)C)nn(C)c2C)cc1,Percent Effect,"30.3 µM, […]",25.81%
O=C1CC(c2ccsc2)c2snc(C(=O)O)c2N1 (configuration not stated),Percent Effect,"30.3 µM, […]",9.625%
Cc1ccc(-c2nnc(SCC(=O)O)n2-c2ccc(C)cc2)cc1,Percent Effect,"30 µM, 30.03 µM",5.804%
CNc1cc(C)nc(NC2CCCN(C3Cc4ccccc4C3)C2)n1 (configuration not stated),Percent Effect,"30.3 µM, […]",32.54%
Cc1ccc(NC2CCCN(C3Cc4ccccc4C3)C2)nn1 (configuration not stated),Percent Effect,"30.3 µM, […]",23.72%
CNc1nc(C)cc(NC2CCCN(C3Cc4ccccc4C3)C2)n1 (configuration not stated),Percent Effect,"30.3 µM, […]",58.16%
CN1CCN(C2CCN(Cc3nnc(C(C)(C)C)o3)CC2)C1=O,Percent Effect,30 µM,6.935%
COc1cc(CNCCc2nc(C)cs2)cc2c1OCCO2.Cl,Percent Effect,"30 µM, 30.03 µM",9.472%
COc1cccc(CN(C)C(C)c2ccco2)c1OCCn1ccnc1 (configuration not stated),Percent Effect,"30.3 µM, […]",23.12%
CCCN(CC(=O)N(C)C)C(=O)c1ccc(-c2nc(C)cs2)cc1,Percent Effect,"30.3 µM, […]",65.78%
CCN(CC(=O)N(C)C)C(=O)c1ccc(-c2nc(C)cs2)cc1,Percent Effect,"30.3 µM, […]",-16.68%
CCCN(CC(=O)NC)C(=O)c1ccc(-c2nc(C)cs2)cc1,Percent Effect,"30.3 µM, […]",37%
Cc1cc(C2CCCN2Cc2cc(=O)n(C)c(=O)n2C)on1 (configuration not stated),Percent Effect,"30 µM, 30.03 µM",-11.72%
COc1ccc(S(=O)(=O)NCCCc2nnc3nc(C)cc(C)n23)cc1,Percent Effect,"30.3 µM, […]",5.677%
CC(C)n1cnnc1SCCN(C)c1ccccc1,Percent Effect,"30.3 µM, […]",-1.184%
O=C(Cn1cccc2cc(-c3ccc(F)cc3)nc1-2)N1CCC(O)CC1,Percent Effect,"30.3 µM, […]",2.575%
CN(C)CCN(C)C(=O)Cn1cccc2cc(-c3ccc(F)cc3)nc1-2,Percent Effect,"30.3 µM, […]",78.9%
COc1ccc(-c2cc3cccn(CC(=O)N4CCOCC4)c-3n2)cc1,Percent Effect,"30.3 µM, […]",23.65%
CC(C)(C)c1ncc2c(n1)CN(c1cc(NCCO)nc(N)n1)C2,Percent Effect,"30.3 µM, […]",34.79%
O=C(C1CC(=O)N(c2n[nH]c3cc(Br)ccc23)C1)N1CCOCC1 (configuration not stated),Percent Effect,"30.3 µM, […]",-3.266%
CC(C)CCNC(=O)c1ccc(Cl)c(NS(C)(=O)=O)c1,Percent Effect,"30.3 µM, […]",6.444%
O=C(Cc1ccsc1)N1C[C@@H]2CN(Cc3ccoc3)CCO[C@@H]2C1.O=C(O)C(F)(F)F,Percent Effect,"30 µM, 30.03 µM",9.64%
COCCCNC(=O)CN(C)C(=O)c1ccc(OC)cc1O,Percent Effect,30 µM,24.99%
COc1ccc(OCCN(C)C(=O)c2ccc(OC)cc2O)cc1,Percent Effect,"30.3 µM, […]",55.32%
COCCN(C)C(=O)c1ccc(OC)cc1O,Percent Effect,"30 µM, 30.03 µM",-17.55%
CCN(C)C(=O)CN1CCC(c2cc(N3CCOCC3)nc(C)n2)CC1,Percent Effect,"30.3 µM, […]",-1.668%
Cc1ccc(N2CCC(c3cc(Cc4ccccc4)n[nH]3)CC2)nn1,Percent Effect,"30.3 µM, […]",15.09%
Nc1nc(O)cc(N2CCC(c3cc(Cc4ccccc4)n[nH]3)CC2)n1,Percent Effect,"30.3 µM, […]",4.937%
NC(=O)NCCC(=O)N1CCC(c2cc(Cc3ccccc3)n[nH]2)CC1,Percent Effect,"30.3 µM, […]",-20.51%
Cc1cc(CN2CCC(c3cc(Cc4ccccc4)n[nH]3)CC2)[nH]n1,Percent Effect,"30.3 µM, […]",26.02%
Nc1cc(N2CCC(c3cc(Cc4ccccc4)n[nH]3)CC2)ccn1,Percent Effect,"30.3 µM, […]",96.12%
Nc1nccc(N2CCC(c3cc(Cc4ccccc4)n[nH]3)CC2)n1,Percent Effect,"30.3 µM, […]",63.85%
COc1ccc(CN2CCCCC2c2n[nH]cc2-c2cc(C)no2)cc1.Cl (configuration not stated),Percent Effect,"30.3 µM, […]",-16.67%
CCn1ncc2c1CCCC2NCc1cc(OC)cc(OC)c1 (configuration not stated),Percent Effect,30 µM,1.972%
Cc1nc(C2(O)CCCNCC2)sc1CCOc1ccc(F)c(F)c1.Cl (configuration not stated),Percent Effect,"30.3 µM, […]",85.82%
Cc1nc(C2(O)CCCNCC2)sc1CCOc1ccc(F)cc1.Cl (configuration not stated),Percent Effect,"30.3 µM, […]",8.294%
Cc1nccc(CNC(=O)NCCOc2ccc(F)c(F)c2)n1,Percent Effect,"30 µM, 30.03 µM",3.237%
Cc1cc(CNC(=O)NCCOc2ccc(F)c(F)c2)on1,Percent Effect,"30.3 µM, […]",0.6606%
CC1(C(=O)NCc2cccnc2Oc2ccc(F)c(F)c2)CCCNC1 (configuration not stated),Percent Effect,"30.3 µM, […]",-16.47%
CC(=O)NCc1nnn2c1CN(c1ncc(C)cn1)CCC2,Percent Effect,"30.3 µM, […]",22.68%
O=C(NC[C@]12COC[C@H]1CN(Cc1nccs1)C2)c1cscn1.O=C(O)C(F)(F)F,Percent Effect,"30.3 µM, […]",14.84%
COc1cc2nc(NCc3cc(C)on3)nc(N)c2cc1OC,Percent Effect,"30.3 µM, […]",-3.382%
COCCNC(=O)c1c(-n2cnnn2)sc2c1CCCC2,Percent Effect,"30.3 µM, […]",53.45%
COc1ccc(C)cc1NC(=O)Nc1cnc(N2CCN(C)CC2)nc1,Percent Effect,"30 µM, 30.03 µM",50.02%
Nc1cc(N2CCCC(COc3ccc(F)cc3)C2)nc(N)n1 (configuration not stated),Percent Effect,"30.3 µM, […]",-15.02%
Cc1csc(CCCNC(=O)NC2CC(=O)N(C(C)(C)C)C2)n1 (configuration not stated),Percent Effect,"30.3 µM, […]",22.59%
CS(=O)(=O)N1CCO[C@@H]2CN(C(=O)N3CCCC3)CC[C@@H]2C1,Percent Effect,"30.3 µM, […]",57.39%
Cc1ccc2c(ccn2CC(=O)NC[C@@H]2CCCN3CCCC[C@H]23)c1,Percent Effect,"30 µM, 30.03 µM",26.96%
CCOc1ccc(C(=O)CCC(=O)N(C)Cc2noc(C)n2)cc1C,Percent Effect,"30.3 µM, […]",4.933%
O=C(CCc1ccsc1)NC1CCN(c2cccc(F)c2)CC1,Percent Effect,"30.3 µM, […]",-29.46%
O=C1C(NCc2nnc3n2CCCC3)CCN1CC(F)(F)F (configuration not stated),Percent Effect,"30 µM, 30.03 µM",-13.74%
COCCCNC(=O)COc1ccccc1C(F)(F)F,Percent Effect,"30.3 µM, […]",6.767%
COc1ccc2c(ccn2CCC(=O)O)c1,Percent Effect,"30 µM, 30.03 µM",9.834%
CCNC(=O)NC(C)c1nc(-c2ccc(Br)cc2)no1 (configuration not stated),Percent Effect,"30.3 µM, […]",26.95%
COc1cccc(Nc2nc(-c3ccncc3)nc3c2CNCC3)c1.Cl,Percent Effect,"30.3 µM, […]",63.42%
CCc1nnc(CNC2CCN(c3ncnc4c(C)csc34)CC2)s1,Percent Effect,"30.3 µM, […]",52.55%
CCNC(=O)C1CCCN(c2ccc3ccc(F)cc3n2)C1 (configuration not stated),Percent Effect,"30.3 µM, […]",4.617%
COC1COC2(CCN(C(=O)c3cocn3)CC2)C1 (configuration not stated),Percent Effect,"30.3 µM, […]",-1.503%
CCn1c(N)nc2cc(C(=O)N3Cc4ccccc4C3)cnc21,Percent Effect,"30.3 µM, […]",1.909%
COc1ccccc1N1CC(NC(=O)Cn2cc(C(C)C)nn2)CC1=O (configuration not stated),Percent Effect,"30.3 µM, […]",-4.218%
O=C(c1cccnc1O)N1CCCN(c2cccnn2)CC1,Percent Effect,"30.3 µM, […]",3.038%
O=C(CSc1ccncc1)NC1CC(=O)N(CCc2ccccc2)C1 (configuration not stated),Percent Effect,"30.3 µM, […]",1.719%
CCc1cc(N2CCC(NCCc3ccc(C)o3)CC2)nc(C)n1,Percent Effect,"30.3 µM, […]",9.521%
CNC(=O)c1ccnc(N2CCCC(COc3cccc(C)c3)C2)c1 (configuration not stated),Percent Effect,"30.3 µM, […]",30.74%
Cc1ccnc(N2CCC(NCCOc3ccccc3)CC2)n1,Percent Effect,"30.3 µM, […]",18.71%
Cc1noc([C@@H]2C[C@H]3CN(C(=O)C4CCN(C)CC4)C[C@H]3O2)n1.O=C(O)C(F)(F)F,Percent Effect,"30.3 µM, […]",33.07%
CN(CCCNC(=O)C1CCCN(C(N)=O)C1)S(C)(=O)=O (configuration not stated),Percent Effect,"30.3 µM, […]",4.871%
CCn1ccnc1CN(C)c1nc(-c2ccc(Cl)cc2)nc2c1CNC2,Percent Effect,"30.3 µM, […]",20.89%
CCCOC(C)C(=O)NCc1cc2n(n1)CCCN(C1CCCCC1)C2 (configuration not stated),Percent Effect,"30.3 µM, […]",20.03%
Cc1noc([C@H]2C[C@H]3CN(C(=O)C4CCOCC4)CC[C@@H]3O2)n1,Percent Effect,"30.3 µM, […]",60.92%
CCOCC1CN(C(=O)Cc2cccs2)Cc2ccnn2C1 (configuration not stated),Percent Effect,"30.3 µM, […]",34.28%
CCc1ncnc2c1CCN(CC(=O)N(C)C)CC2.O=C(O)C(F)(F)F,Percent Effect,"30.3 µM, […]",4.143%
CCSc1ccc(C(=O)N2CCCC2C(=O)N2CCOCC2)cn1 (configuration not stated),Percent Effect,"30.3 µM, […]",-29.5%
Cc1ccccc1CC1(C(=O)O)CCCN(c2ncnc3[nH]ccc23)C1 (configuration not stated),Percent Effect,"30.3 µM, […]",-3.526%
CN(C)CCN1CC[C@@H]2[C@@H]1CCN2C(=O)c1cccc(Cl)c1,Percent Effect,"30.3 µM, […]",54.02%
Cc1cnn(CCNCC(O)c2cccc(Br)c2)c1 (configuration not stated),Percent Effect,"30.3 µM, […]",97.73%
C/N=C1/c2cc3cc(OC)ccc3n2CCN1C,Percent Effect,"30.3 µM, […]",-16.2%
CS(=O)(=O)N1CCO[C@@H]2CN(C(=O)C3CCOC3)CC[C@@H]2C1 (some centres not stated),Percent Effect,"30.3 µM, […]",29.21%
CS(=O)(=O)N1CCO[C@@H]2CN(C(=O)N3CCOCC3)CC[C@@H]2C1,Percent Effect,"30.3 µM, […]",41.23%
CCN(CC)C(=O)c1ccn(COc2ccccc2)n1,Percent Effect,"30 µM, 30.03 µM",25.56%
CCCc1cc(NCCCC2CCOC2)n2nccc2n1 (configuration not stated),Percent Effect,"30.3 µM, […]",32.07%
NC(=O)CSCC(=O)NCC1CCCC1,Percent Effect,"30.3 µM, […]",12%
Cc1cc(N2CCN(C(=O)[C@@H]3C[C@@H]4C=C[C@H]3C4)CC2)nc2ccccc12,Percent Effect,"30.3 µM, […]",19.09%
CC(=O)N1CCC(c2cncc(N3CCC(O)C3)n2)CC1 (configuration not stated),Percent Effect,"30.3 µM, […]",8.685%
COc1ccccc1Cc1cncc(N2CC(C(=O)O)C2)n1.Cl,Percent Effect,"30.3 µM, […]",35.18%
Cl.NCC(=O)N1CCC(c2ccnc(Nc3cc(C(F)(F)F)ccn3)n2)C1 (configuration not stated),Percent Effect,"30.3 µM, […]",77.96%
Cc1cnc(C)c(N2CCCC(C/C=C/c3ccccc3)(C(=O)O)C2)n1 (configuration not stated),Percent Effect,"30.3 µM, […]",12.4%
Cc1cccc(-n2cnnc2CCCN2CCOCC2)c1,Percent Effect,"30.3 µM, […]",22.56%
Cc1ccc(OC2(C(=O)O)CCN(C(=O)c3cccc(F)c3)CC2)cn1,Percent Effect,"30.3 µM, […]",-5.312%
O=C(c1ccoc1)N1CCCCC1c1nc[nH]n1 (configuration not stated),Percent Effect,"30.3 µM, […]",24.92%
CCc1c(C)sc2c1c(N)nc(=O)n2CCCN(C)C,Percent Effect,"30.3 µM, […]",34.84%
Cc1cc(N2CCC(N(C)C(=O)c3ccccc3F)CC2)nc(C)n1,Percent Effect,"30.3 µM, […]",35.99%
